Our source for the activation, Potency and viability values is PubChem BioAssay (NCATS).

Test [1] deals with Cellular tumor antigen p53 (Homo sapiens) (UniProt P04637). The experiment in a line: Primary qHTS for small molecule compounds that upregulate eGFP-tagged delta133p53alpha (in N-terminal) cells. (AID 2060322).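 For activation: series mostly up to about 56 µM; 0% = DMSO vehicle and 100% = reference activator.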 Note: nearly all actives have a fitted effect of over 75% in size. Note: potency is the fitted concentration of half-maximal effect. Particulars: NCI-H358 eGFP-delta133p53alpha fluorescence, 24 h; activation: hits give high values. Put shortly: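 NCI-H358 cells pre-induced 24 h with 10 ng/ml doxycycline to express N-terminal eGFP-delta133p53alpha, then dosed 24 h at 37C without doxycycline; fixed, Hoechst-stained, GFP intensity by laser scanning cytometry, normalized to DMSO (0%) and 57.5 uM 5-azacytidine (100%).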
Sequence of Cellular tumor antigen p53 (Homo sapiens) (P04637 whole entry, looked up): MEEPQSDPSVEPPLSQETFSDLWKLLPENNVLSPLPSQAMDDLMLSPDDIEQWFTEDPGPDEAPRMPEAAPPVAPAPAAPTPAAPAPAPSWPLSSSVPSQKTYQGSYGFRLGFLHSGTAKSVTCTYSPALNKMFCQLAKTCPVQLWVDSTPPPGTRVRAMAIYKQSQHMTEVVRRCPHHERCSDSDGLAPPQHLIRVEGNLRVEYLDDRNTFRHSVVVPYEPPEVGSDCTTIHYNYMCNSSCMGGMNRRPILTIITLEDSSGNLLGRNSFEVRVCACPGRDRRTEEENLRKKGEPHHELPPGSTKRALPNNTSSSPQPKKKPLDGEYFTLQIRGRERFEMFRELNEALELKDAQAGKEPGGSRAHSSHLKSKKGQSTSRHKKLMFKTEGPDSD
In general terms: qHTS replaces the single test concentration by a dilution series.

Test [2] shares this target. The experiment in a line: Primary qHTS for small molecule compounds that upregulate eGFP-tagged delta133p53alpha (in C-terminal) cells. (AID 2060324). Note: potency is the fitted concentration of half-maximal effect. The essentials: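 NCI-H358 cells with doxycycline-inducible D133p53a-eGFP (C-terminal tag), pre-induced 24 h with 100 ng/ml doxycycline, plated 800/well in doxycycline-free medium and treated 24 h at 37 °C with compound titrations. Cells were then fixed and Hoechst-stained, and GFP intensity was read by laser scanning cytometry.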

In test [3] the target is Aldehyde dehydrogenase, mitochondrial (Homo sapiens) (UniProt P05091). The experiment in a line: qHTS for Inhibitors of the Aldehyde Dehydrogenase Family (ALDH2) Validation screens (AID 2061302; active = well fitted inhibition curve with a large enough effect; title and protocol of this record describe different tests;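 note: plate controls were DMSO vehicle for no effect and maximal DPI positive control response for full effect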).
Test [4] can be described thus: BET inhibitor-based combinations targeting novel dependencies in MECOM-rearranged (r) AML: OCI-AML3 cell line (AID 2202232). Note: nearly all actives have a fitted effect of over 35% in size. Note: potency is the fitted concentration of half-maximal effect. Particulars: Potency: OCI-AML3 viability. Put shortly: (§1)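 A 48 hr incubation preceded viability reading by CellTiter-Glo, with 15 min room-temperature development. Dose series had 11 points; normalization used DMSO and empty wells; AUC was computed and mean-centered per line as Z-AUC.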

A short description of test [5]: BET inhibitor-based combinations targeting novel dependencies in MECOM-rearranged (r) AML: MV-4-11 cell line (AID 2202233). Note: nearly all actives have a fitted effect of over 45% in size. Note: potency is the fitted concentration of half-maximal effect. Put shortly: (§2)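 Each compound is tested in an 11-point concentration series against 500 seeded cells/well for 48 hr. The luminescent viability signal is normalized to DMSO and blank wells, then reduced to AUC and a cell-line-centred Z-AUC.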
A short description of test [6]: BET inhibitor-based combinations targeting novel dependencies in MECOM-rearranged (r) AML: AML-194 cell line (AID 2202237; note: nearly all actives have a fitted effect of over 40% in size; note: potency is the fitted concentration of half-maximal effect). Put shortly: as §1
The nature of test [7]: BET inhibitor-based combinations targeting novel dependencies in MECOM-rearranged (r) AML: SET-2 cell line (AID 2202231).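 Note: plate controls were DMSO treated cells for no effect and wells without cells for full effect; nearly all actives have a fitted effect of over 35% in size.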 To be noted: SET-2 AML cells viability, CellTiter-Glo luminescence, 48 h; viability: hits give low values, series mostly up to about 46 µM. The essentials:
as §1
(In general: In ATP-based viability assays light output follows the ATP content of the culture.)

A short description of test [8]: BET inhibitor-based combinations targeting novel dependencies in MECOM-rearranged (r) AML: HNT-34 cell line (AID 2202234). Note: nearly all actives have a fitted effect of over 35% in size. Note: potency is the fitted concentration of half-maximal effect. The essentials: as §2
Test [9] in a line: BET inhibitor-based combinations targeting novel dependencies in MECOM-rearranged (r) AML: AML-191 cell line (AID 2202236; note: nearly all actives have a fitted effect of over 35% in size; note: potency is the fitted concentration of half-maximal effect). The essentials: as §1
The nature of test [10]: BET inhibitor-based combinations targeting novel dependencies in MECOM-rearranged (r) AML: UCSD-AML1 cell line (AID 2202235). Note: nearly all actives have a fitted effect of over 40% in size. Note: potency is the fitted concentration of half-maximal effect. Put shortly: as §2

Where “and” joins values, the source holds several entries; their conditions need not be identical. Equal values may be shown once. Results filed as inconclusive are left out. Some structures have more than one record in an assay (separate samples or runs), and their calls can disagree. Calls of active or inactive are those of the source. Unless noted, calls come from the whole dose curve; as a rule, active = well fitted curve in the direction sought with a large enough effect; inconclusive = small, poorly fitted or top-dose-only effect, or another doubt; inactive = no such curve, though single readings can be large; an effect the other way counts as inactive or inconclusive.

In general, viability refers to a read-out of living cells in per cent, often relative to untreated cells.

Regarding `COc1ccc(-c2cc3ncc(C)n3c(Nc3ncccc3C(N)=O)n2)cc1OC`, the activation in test [1] was 2.48% (inactive). Also, the Potency in test [2] was 10.7 µM (active).

On to `N.N.O=C(O)C1(C(=O)O)CCC1.[Pt+2]`, for which the activation in test [1] was -8.5% (inactive). In addition, the Potency entry in test [2] and in test [3] was “inactive” each time.

As for `Brc1c(Br)c(Br)c2n[nH]nc2c1Br`, in [1], the activation is -52.8% (inactive). For the same compound, the Potency entry in [2] was “inactive”.

For `CN1CCc2ccccc2Cc2[nH]c3ccccc3c2CC1`, the activation in [1] was -5.31% (inactive). Further, the Potency in [2] was 26.9 µM (active). In addition, the Potency entry in test [3] was “inactive”.

Take `CCOC(=O)C1=C(C)NC(C)=C(C(=O)OC)C1c1cccc([N+](=O)[O-])c1` (stereo not drawn): the activation in test [1] is -7.72% (inactive). The Potency entry in test [2] and in test [3] was “inactive” throughout.

Turning to `N#Cc1cc([N+](=O)[O-])c2sc(C(N)=O)[n+]([O-])c2c1`, the activation in test [1] is -56.4% (inactive). For the same compound, the Potency entry in test [2] was “inactive”.

As to `C[C@H](NC(=O)/C(C#N)=C/c1ccc(O)c(O)c1)c1ccccc1`, the activation in test [1] is -11.2% (inactive). Also, the Potency entry in [2] is “inactive”.

`CN1C2CCC1CC(OC(=O)C(O)c1ccccc1)C2` (stereo not drawn): the activation in test [1] was 8.16% (inactive). Further, the Potency entry in [2] and in test [3] was “inactive” in each case.

Turning to `NC1(C(=O)O)CCc2cc(C(=O)O)ccc21` (stereo not drawn), the activation in [1] is 7.39% (inactive). For the same compound, the Potency entry in test [2] was “inactive”.

In the case of `Cn1cc(C(F)(F)F)nc1-c1ccc(OCC(O)CNCCOc2ccc(O)c(C(N)=O)c2)cc1` (stereo not drawn), the activation in [1] was -30.5% (inactive). In addition, the Potency entry in test [2] is “inactive”.

`N[C@@H](CS(=O)O)C(=O)O`: the activation in [1] was -27.4% (inactive). For the same compound, the Potency result in test [2] and in test [3] was “inactive” each time.

For `Cc1c(-c2ccc(O)cc2)n(Cc2ccc(OCCN3CCCCCC3)cc2)c2ccc(O)cc12`, the Potency in [1] is 38.9 µM (active); in test [4], 16.6 µM (active); in [5] it was 16.6 µM (active); in test [6] it was 26.3 µM (active). Moreover, the activation in test [1] was -20.9% (inactive).

Regarding `COc1ncnc(NS(=O)(=O)c2ccc(N)cc2)c1OC`, in test [1], the Potency is 27.3 µM (active). Also, the activation in test [1] was 26.8% (inactive). Moreover, the viability in test [7] is 116% (inactive). The Potency entry in [4], in test [5], in test [8], in test [9] and in test [6] was “inactive” each time.

Take `CC(C)[C@H](C(=O)Nc1ccc(C(=O)NO)cc1)c1ccccc1`: the Potency in test [1] is 30.6 µM (active); in [4], 0.742 µM (active); in test [5], 0.372 µM (active); in test [8], 0.833 µM (active); in test [10] it was 0.833 µM (active); in [9] it was 0.662 µM (active). The Potency in test [6] was 0.833 µM (active). Further, the activation in test [1] is 66.7% (inactive).

Turning to `COc1ccc(Br)cc1S(=O)(=O)NC(=O)/C=C/c1ccccc1Cc1ccc2ccccc2c1`, the activation in test [1] is -15.8% (inactive). Also, in [2], the Potency result is “inactive”.

Regarding `C=CCN1CCc2c(cc(O)c(O)c2Cl)C(c2ccccc2)C1` (stereo not drawn), the activation in test [1] is -14.2% (inactive). In addition, the Potency entry in test [2] was “inactive”.

For the compound `CCCCCCCCCC(=O)NC(CN1CCOCC1)[C@H](O)c1ccccc1` (stereo partly drawn), in [1], the activation is -7.14% (inactive). For the same compound, the Potency entry in test [2] was “inactive”.

In the case of `O=C(/C=C/c1ccc(O)c(O)c1)OCCc1ccccc1`, the activation in test [1] was -0.816% (inactive). For the same compound, in test [2], the Potency result is “inactive”.

Regarding `O=C(CCc1ccncc1)NNC(=O)N1Cc2ccccc2Oc2ccc(Cl)cc21`, in [1], the activation was -9.58% (inactive). The Potency result in test [2] and in test [3] was “inactive” in each case.

For the compound `O=c1cc(O)cc(/C=C/c2ccc(O)c(O)c2)o1`, in test [1], the activation was -54.7% (inactive). Moreover, the Potency entry in test [2] and in test [3] was “inactive” each time.

For the compound `N#C/C(=C\c1ccc(O)c(O)c1)C(=O)NCCc1ccccc1`, in test [1], the activation was -26.1% (inactive). Also, in [2], the Potency result was “inactive”.

`COc1cccc2c1[C@@H]1CN(CCCCn3c(=O)[nH]c4c(sc5ncc(-c6ccccc6)nc54)c3=O)C[C@@H]1CO2`: the activation in [1] is -97.6% (inactive). The Potency result in test [2] was “inactive”.

In the case of `O=C1N=C(O)CN1/N=C/c1ccc(-c2ccc([N+](=O)[O-])cc2)o1`, in test [1], the activation is 5.02% (inactive) and 6.04% (inactive). For the same compound, the Potency entry in test [2] is “inactive”.

For the compound `COc1ccc(CCN(C)CCc2ccc(OC)c(OC)c2)cc1OC`, in [1], the activation is -16.8% (inactive). Besides, the Potency result in [2] and in [3] was “inactive” each time.

Turning to `CN(C)CCCc1cc(C(=O)Nc2ccc(-c3ccncc3)cc2)ccc1O`, the activation in [1] is -14.9% (inactive). For the same compound, the Potency entry in test [2] and in test [3] was “inactive” in each case.

As for `Oc1ccc(/C=C/c2ccc(/C=C/c3ccc(O)cc3)c(Br)c2)cc1`, the Potency in test [1] is 3.38 µM (active). Besides, the Potency result in test [2] was “inactive”.

Regarding `CCN(CC)CCOC(=O)c1cc(Cl)c(N)cc1OC`, the activation in [1] is -18.7% (inactive). In addition, the Potency entry in [2] and in test [3] was “inactive” in each case.

`C[C@H]1c2cccc(O)c2C(O)=C2C(=O)[C@]3(O)C(O)=C(C(N)=O)C(=O)[C@@H](N(C)C)[C@@H]3[C@@H](O)[C@@H]21`: the Potency in test [1] is 15.5 µM (active) and 2.73 µM (active); in [8], 18.6 µM (active); in test [9] it was 26.3 µM (active); in test [6], 23.5 µM (active). Moreover, in [1], the activation is -2.21% (inactive).

`O=c1oc(Cl)c(Cl)c2ccccc12`: the activation in test [1] was 3% (inactive). Also, the Potency result in test [2] was “inactive”.

`Cc1coc2c1C(=O)C(=O)c1c-2ccc2c1CCCC2(C)C`: the Potency in test [1] was 8.49 µM (active); in [8], 18.6 µM (active). Moreover, in [1], the activation was 36.5% (inactive). In test [7], the viability is 97.6% (inactive). Also, the Potency entry in test [10], in test [9] and in test [6] was “inactive” in each case.
